Assay outcomes from PubChem BioAssay.
Compounds with a hit are over-represented: about 4.8% of the library has one in this group of screens.
ssDAF12 agonist – S. stercoralis DAF-12 activation, primary screen; 370,000 compounds, 1% hits; HEK293 ssDAF-12/GRIP1 lit1-tk-luc reporter, luminescence; % of 3 µM dafachronic acid response; activation, % at 6.8 µM;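 active = activation above the mean over all tested compounds plus 3 SD, cut at about 0.9% in these data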;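 note: 0% = DMSO-only wells and 100% = 3 µM delta7-dafachronic acid wells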
DAX1 inh-1 – DAX1 (NR0B1) inhibition, primary screen | HEK293T StAR-luciferase reporter, SF-1/DAX-1 repression relief | inhibition, % at 6.8 µM | AID 652010 | 370,000 compounds, 1.1% hits;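 active = inhibition above the mean over all tested compounds plus 3 SD, cut at about 3.6% in these data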;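 note: 0% = DAX-1 cells with DMSO and 100% = cells lacking DAX-1 with DMSO; higher inhibition means more luminescence from relief of DAX-1 repression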
DAX1 inh-2 – inhibits human nuclear receptor DAX1. HEK293 Gal4-DAX1 luciferase reporter, luminescence. inhibition, % at 6.75 µM. 340,000 compounds, 0.99% hits;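 active = inhibition above the mean over all tested compounds plus 3 SD, cut at about 4.2% in these data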;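 note: 0% = DAX1-transfected cells with DMSO and 100% = empty-vector control cells with DMSO; inhibition shows as a rise in luminescence from relieved DAX1 repression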
Target sequence (P51843 207-470 limits assumed): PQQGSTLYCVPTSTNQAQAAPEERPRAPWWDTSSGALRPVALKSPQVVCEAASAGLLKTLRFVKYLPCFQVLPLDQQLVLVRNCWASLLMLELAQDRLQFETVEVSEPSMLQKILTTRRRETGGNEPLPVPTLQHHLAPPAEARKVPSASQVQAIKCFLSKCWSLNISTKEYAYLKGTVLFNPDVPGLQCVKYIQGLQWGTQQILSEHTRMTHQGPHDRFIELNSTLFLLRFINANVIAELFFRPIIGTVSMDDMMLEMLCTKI
hgDAF12 agonist – hgDAF-12 agonism, primary luciferase screen. HEK293 GAL4-hgDAF12 UAS-luciferase reporter, agonist luminescence; normalized to butyrate control. activation, % at 6.8 µM. 370,000 compounds, 1.8% hits. AID 687014;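 active = activation above a cutoff set at the mean of all screened compounds plus 3 SD, cut at about 10% in these data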;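 note: 0% = DMSO wells and 100% = sodium butyrate wells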
hcDAF12 agonist – activators of H. contortus DAF-12 nuclear receptor; HEK293 hcDAF-12 lit1-tk-luc reporter, luminescence; 0% DMSO, 100% Δ7-dafachronic acid; activation, % at 6.8 µM; 370,000 compounds, 1.4% hits; AID 652067;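 active = activation above the mean of all tested compounds plus 3 SD, cut at about 5.5% in these data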;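 note: 100% = response to 3 µM Δ7-dafachronic acid high control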
SMARCA2 activ – activators of SMARCA2 function; MG213 cells, MMTV-luciferase reporter, dexamethasone, overnight; activation, % at 9.1 µM; 370,000 compounds, 1% hits; AID 652017; in the data active = activation above about 7.8%;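 note: 0% = vehicle wells and 100% = reference activator wells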
* marks the source's active call; other numbers are inactive results; . = no result given.

SMILES	ssDAF12 agonist	DAX1 inh-1	DAX1 inh-2	hgDAF12 agonist	hcDAF12 agonist	SMARCA2 activ
O=C(NCCCc1ccc(F)cc1)C1CCC(=O)N(CC2CCCCC2)C1 (stereo not drawn)	-1.4	-2.1	-0.4	0.4	-2.2	-1.8
COc1ccc(-c2csc(N3CCOCC3)n2)cc1OC	-1.0	0.3	1.4	11.3*	2.2	5.7
CCc1cccc2c(C(=O)CN3C(=O)NC4(CCCCC4)C3=O)c[nH]c12	-1.6	3.9*	-0.5	-8.0	-1.1	5.9
CN(/C=C/C(=C\C=[N+](C)c1ccccc1)OCCCS(=O)(=O)[O-])c1ccccc1	0.8	-0.3	0.3	-3.1	5.6*	-3.7
Cc1cc(NC(=O)CSc2nc3cc(Cl)ccc3s2)no1	-1.1	1.2	1.4	2.6	1.9	-5.2
O=C(O)CCCCCNC(=O)CCn1nnc2ccccc2c1=O	-1.9	-0.2	5.9*	-0.7	-0.8	-2.2
CCOC(=O)CNC(=O)CSc1nnc(-c2ccc(C(C)(C)C)cc2)n1-c1ccc(Cl)cc1	-1.4	0.2	.	-3.3	-2.5	1.0
O=C(COc1cccc2c1CCN(Cc1ccc(Cl)cc1)C2=O)N1CCOCC1	-1.8	-0.5	0.2	-3.7	-1.1	-5.1
C/C(=N\NC(=O)c1cc(C)oc1C)c1ccc(N2CCOCC2)cc1	-1.6	3.3	1.4	6.0	0.8	2.6
Nc1c(/C=C2\C=Nc3ccccc32)c(=O)nc2sc(CC(=O)N3CCOCC3)nn12	-0.4	3.7*	1.1	6.5	4.9	-1.4
COc1ccc2c(-c3cc4ccc(OCc5ccc(F)cc5)cc4oc3=O)cc(=O)oc2c1	-1.6	-0.1	-0.7	0.8	-0.2	-2.0
CN1C(=O)/C(=C/c2ccc(OCc3cccc(F)c3)cc2)NC1=S	1.4*	0.1	0.2	-0.9	-0.7	-1.7
[O-]/C(=C(\C(=S)Nc1cccc2ccccc12)[n+]1ccccc1)c1cccs1	-0.3	-0.8	-0.6	-1.0	3.0	-2.1
O=P(OC1CCCCC1)(OC1CCCCC1)C(O)c1cccnc1 (stereo not drawn)	0.6	0.8	2.2	2.6	5.9*	-4.2
Cc1[nH]n(C(N)=S)c(=O)c1N=Nc1ccc(S(=O)(=O)N2CCCCCC2)cc1	-1.2	-0.8	-1.0	-2.1	0.4	5.5
CCOC(=O)c1c(NC(=O)CSc2nnc3c(n2)[nH]c2ccccc23)sc2c1CCN(C)C2	-1.1	-0.9	0.0	-1.1	0.9	-1.5
CC1CCN(c2ccc(NC(=O)Cc3ccccc3)cc2)CC1	-1.0	1.0	-0.4	3.7	0.1	1.8
Cc1ccc(C(=O)N2CCN(c3ccc(NC(=O)c4cccnc4Cl)cc3)CC2)cc1	-1.2	-0.6	-1.9	-0.7	-3.2	-1.4
CN(C)c1ccc(P(=O)(Nc2cccc(C(F)(F)F)c2)N2CCOCC2)c(NC(=O)c2cccs2)c1 (stereo not drawn)	1.4*	-0.1	1.4	2.4	4.4	0.5
COc1ccc(N2C(=O)c3ccccc3NC23CCC(C)CC3)cc1 (stereo not drawn)	-0.9	0.9	0.8	12.8*	2.2	4.3
O=C(CCN1C(=O)/C(=C/c2ccccc2F)SC1=S)NCCCn1ccnc1	-1.2	-0.4	-0.3	1.0	6.5*	-0.8
C=CCNC(=S)N(C)[C@H]1C[C@H]2c3cc(-c4ccccc4C)ccc3CCN2C[C@H]1[C@H](C)O	-1.4	0.0	.	-2.9	-1.7	-3.5
COc1ccc(CNC(=O)Cn2nc([N+](=O)[O-])cc2C)cc1	-1.1	-0.2	-0.7	-1.6	-2.7	-0.2
CC(OC(=O)/C=C/c1ccc2ccccc2n1)C(=O)N(C)c1ccccc1 (stereo not drawn)	-1.1	-1.0	0.2	-0.7	0.2	4.4
O=C(/C=C/c1nc2ccccc2s1)N1CCCCCC1	-0.6	2.7	0.2	11.1*	1.5	6.1
SMILES	ssDAF12 agonist	DAX1 inh-1	DAX1 inh-2	hgDAF12 agonist	hcDAF12 agonist	SMARCA2 activ
Cc1c(NC(=O)COC(=O)c2ccc(F)c(S(=O)(=O)N3CCOCC3)c2)c(=O)n(-c2ccccc2)n1C	-1.1	-0.7	0.5	-0.1	-1.8	-1.8
Cc1ncoc1C(=O)N1CCCC(C(=O)c2ccc(C(F)(F)F)cc2)C1 (stereo not drawn)	-0.3	-0.4	0.6	3.0	-0.5	1.2
O=C1c2ccccc2C(c2nnnn2-c2ccc3c(c2)OCCO3)N1CCc1ccc(O)cc1 (stereo not drawn)	-0.6	2.8	.	-1.3	0.4	-0.7
Cc1ccc(S(=O)(=O)NC(C(=O)OCC(=O)NC2CCS(=O)(=O)C2)C(C)C)cc1 (stereo not drawn)	-1.1	1.4	-0.6	-1.1	-0.5	-1.4
Cc1cc(NC(=O)NC(=O)c2ccc(F)cc2F)n[nH]1	-0.2	2.8	0.1	10.8*	3.3	5.5
Nc1ccccc1SCC(=O)Nc1ccc2c(c1)OCO2	-0.1	4.2*	-0.1	4.6	1.4	0.6
CC(OC(=O)c1ccccn1)C(=O)Nc1ccc2c(c1)OCCO2 (stereo not drawn)	-1.1	-2.5	1.1	11.1*	0.1	-3.1
Cc1ccccc1Oc1ccc2c(c1)[C@@H]1C[C@H](N(C)C(=O)c3ccco3)[C@H]([C@H](C)O)C(=O)N1CC2	-0.9	-1.6	0.0	-0.8	-0.1	1.2
O=C(CSc1ccc2nnc(CCNC(=O)c3ccc(F)cc3)n2n1)NCc1ccco1	-1.4	0.5	0.8	-1.5	-2.5	-2.6
CC(C)Cc1cc(C(=O)Nc2cccnc2)no1	0.7	4.4*	1.0	9.5	3.2	7.9*
COCCCNC(=O)C(=O)Nc1ccc2c(c1)N(S(=O)(=O)c1cccs1)CCC2	-0.1	4.2*	-0.5	-3.5	-0.6	-3.3
Cc1ccc(S(=O)(=O)N2CCN(C(=O)CSC(=S)N3CCCC3)CC2)c(C)c1	-1.2	-0.1	0.3	-0.4	-2.0	0.5
CC(=O)N[C@@H](Cc1c[nH]c2ccccc12)C(=O)OCC(=O)Nc1cc(C)on1	-1.2	-0.5	1.6	-3.3	-0.8	5.5
COc1ccc(OC)c(/C=C/C(=O)Nc2ccc(OC)nc2)c1	-1.9	-0.7	5.6*	1.2	-0.5	1.1
O=C(CN1CCC(NC(=O)C2CC2)CC1)Nc1cccc(F)c1	0.9*	0.5	0.1	1.4	4.7	-4.5
O=C(NC1CCN(Cc2ccc(F)cc2)CC1)c1ccccc1	-1.4	0.1	1.9	-0.8	-1.6	-2.2
C[C@@H]1[C@@H](c2ccccc2)c2cc3ccccc3nc2-c2nc3ccccc3cc2[C@@H]1C(=O)N1CCCC1	-0.4	-0.4	.	-2.0	0.7	-0.8
COc1ccc(NC(=O)c2cc(C3CC3)on2)c(OC)c1	1.1*	2.4	0.9	5.9	4.7	0.5
CCC(=O)c1ccc(OC(=O)c2cnccn2)cc1	-0.9	-0.4	5.0*	4.5	1.1	2.5
Cc1ccc(CNC(=O)CCCOc2cc(=O)n(C)c3ccccc23)o1	-0.8	-0.5	6.4*	0.4	-0.6	-3.7
